Measurements: PubChem BioAssay (NCI)
The panel holds about 83,000 compounds, 20% with a hit somewhere; the sample as a whole holds those more often.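 The endpoint reported here, percent growth, reads 100 for growth as untreated, 0 for no net growth and -100 for all cells dead.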 Unmarked numbers belong to inactive results. Activity calls are given as the source filed them. How the source made its calls: active means growth percent below 10; inactive means the rest.

Each compound was assayed on M14 melanoma (assay: NCI-60 one-dose screen, 48 h (100 = growth as untreated, 0 = no growth, -100 = all killed)). Details: 10 µM.

With O=C1Nc2ccc(Cl)cc2/C1=C/c1cccc(OCc2ccccn2)c1 the growth was -50.5% (active).
For CN1CCN(Cc2ccc(C(=O)Nc3cccc(Nc4ccc5cc(O)ccc5n4)c3)cc2C(F)(F)F)CC1, the growth was -40.2% (active).
With N#Cc1c(NC(=O)c2ccc(C(F)(F)F)cc2C(F)(F)F)sc2c1CCC(=O)C2 the growth was -50.3% (active).
With C=C1CCC2C3(C)COC(c4ccccc4F)OC3CCC2(C)C1C/C=C1/C(=O)OCC1O (centres undefined) the growth was -54.1% (active).
In the case of O=C(Nc1nc2ccc([N+](=O)[O-])cc2s1)Nc1ccccc1I, the growth is reported as 2.29% (active).
For Brc1ccc(/C=N/Nc2ncnc3sc4c(c23)CCN(Cc2ccccc2)C4)cc1, the growth was -12.1% (active).
For CCCCCCCCCCCCCCCCCCCC(=O)NCCc1c[nH]c2ccc(OC(=O)NOCCOCCOCCOCCOCCOCCOCCOCCOCCOCCOCCOCCOCCOCCOCCOCCOCCOCCOCCOCCOCCOCCOC)cc12, the growth was -18.8% (active).

Going from O=C(O)CCCCCCCCCCN1C(=O)/C(=C/c2cnc(-c3ccc(Cl)cc3)s2)SC1=S to CC(=O)Nc1ccc(-n2cnc3cc(-c4ccc(O)cc4)ccc32)cc1C, the growth rises from 16.5% to 42.3%.

Compared with COc1ccc(NC(=O)Nc2ccc(OCC(=O)N=Nc3c(O)[nH]c4ccc([N+](=O)[O-])cc34)cc2)cc1, COc1ccc(-c2ccc(/C=N/NC(=O)c3[nH]c4ccc(Br)cc4c3-c3ccccc3)s2)cc1 is lower in growth: 118% for the first, 106% for the second.

Compared with C/C(=C\CC/C=C(\C)CC/C=C(\C)CC[C@@H](O)C(C)(C)O)CC/C=C(\C)CC[C@@H](O)C(C)(C)O, CN(CCF)c1ccc(/C=C/C(=O)c2ccc(N)cc2O)cc1 is higher in growth: 22.7% for the first, 107% for the second.

First: CCOC(=O)C1NN(c2ccc(S(N)(=O)=O)cc2)c2nc3nc(-c4cccs4)cc(-c4cccs4)c3c(=O)n21 (centres undefined)
Second: COc1ccc(N2N=C(c3ccc4c(c3)OCCO4)CC2c2cccc(NC(=O)CCCNS(=O)(=O)c3ccc(F)cc3)c2)cc1 (centres undefined)
The growth of the first is lower: 74% for the first, 81.9% for the second.

Compared with C=C1CCC2C3(C)COC(c4c(F)cccc4F)OC3CCC2(C)C1CC(O)C1=CCOC1=O (centres undefined), CN1CCCN(Cc2ccc(C(=O)Nc3cccc(Nc4ccc5cc(O)ccc5n4)c3)cc2C(F)(F)F)CC1 is lower in growth: 53.9% for the first, 47.2% for the second.

First: O=C(Nc1cccc(-c2cn(-c3ccc4oc(=O)ccc4c3)nn2)c1)Nc1cc(C(F)(F)F)cc(C(F)(F)F)c1
Second: Cc1ccc(/C(N)=N/c2sc(-c3ccccc3)nc2-c2ccccc2)cc1
The growth of the first is lower: 55.5% for the first, 79.6% for the second.

Compared with O=C(c1ccc(O)cc1)C1[C@H](c2ccccc2Br)[C@@H](c2ccccc2)NC12C(=O)Nc1ccc(Br)cc12 (some centres undefined), O=C(c1ccc(O)cc1)C1[C@H](c2ccc(Br)cc2)[C@@H](c2ccccc2)NC12C(=O)Nc1ccccc12 (some centres undefined) is lower in growth: 54.6% for the first, 51.7% for the second.

First: Nc1nnc(-c2c[nH]c3ccc(F)cc23)c(-c2c[nH]c3ncccc23)n1
Second: Cc1ccc(CSc2nc(-c3ccc(F)cc3)c(C#N)c(=O)[nH]2)cc1
The growth of the first is lower: 63.5% for the first, 116% for the second.

In the case of CN1CCN(c2ccc(C(=O)/C=C/c3ccc(C#N)cc3)cc2)CC1, the growth is reported as 79.6%.
